Compounds with a hit are over-represented: about 4.2% of the library has one in this group of screens.
TCR act = activators of T cell receptors. primary human leukocytes, anti-CD3, IL-2 HTRF, 48 h. Potency, µM (series often up to 9.22 µM), actives largely listed as activators. 330,000 tested, under 10 active
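Using a-CD3 beads without co-stimulation, primary human leukocytes were exposed to compounds for 48 hr. An HTRF IL-2 kit measured the cytokine, with europium-to-d2 energy transfer producing emission at 665nm upon 320nm excitation.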
uPA generation = blocks generation of uPA at the cell surface. cell surface uPA generation assay, qHTS. Potency, µM (titrated, usually from 38.3 µM), usual class: inhibitors. actives 0.31% (n = 330,000); active means well fitted inhibition curve with a large enough effect; inconclusive means small, poorly fitted or top-dose-only effect; inactive means no such curve, though single readings can be large or run the other way; tested in mouse RAW 264.7 cells; further: nearly all actives have a fitted effect of over 55% in size
Sfp inh = Sfp phosphopantetheinyl transferase inhibition; Biochemical Sfp PPTase activity, qHTS; Potency, µM, actives largely listed as inhibitors; actives 3.5% (n = 310,000);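 further: the enzyme is Sfp with the accession as filed and its product quenches rhodamine fluorescence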
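Compounds were incubated with enzyme (final 15 nM) for 15 min at room temperature before substrate addition started the reaction. Fluorescence at 525 nm excitation, 598 nm emission was recorded immediately and after 30 minutes.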
ClpP mod = qHTS Assay for Activators of ClpP | actives 1.9% (n = 340,000) | purified B. subtilis ClpP, FRET peptide cleavage, 20 min | ATP-dependent Clp protease proteolytic subunit (Bacillus subtilis (strain 168)), P80244 | Potency, µM (titrated, usually from 57.5 µM); active means well fitted falling curve with a large enough effect; inconclusive means small, poorly fitted or top-dose-only effect; inactive means no such curve, though single readings can be large or run the other way; further: the source files actives as falling curves though it sought activators and does not explain the sign; nearly all actives have a fitted effect of over 65% in size
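ClpP 10 microg/mL final, pH 8 Tris/KCl buffer with BSA, glycerol, Tween-20; compound pinned in; FRET-FV substrate; RT 20 min; Ex320/Em430; ΔFRET vs ADEP 5.8 microM, DMSO, no enzyme.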
A number is an active result; 0 = inactive; ? = inconclusive; - = no result shown. Unless noted, the call rests on the fitted dose curve; in most records, active means well fitted curve in the direction sought with a large enough effect; inconclusive means small, poorly fitted or top-dose-only effect, or another doubt; inactive means no such curve, though single readings can be large; an effect the other way counts as inactive or inconclusive.

SMILES	TCR act	uPA generation	Sfp inh	ClpP mod
Cc1nc2nc(-c3ccco3)[nH]n2c(=O)c1Cc1ccccc1	0	0	0	28µM
Cc1ccc(Nc2nnc(-c3ccc(C)c(S(=O)(=O)N4CCOCC4)c3)c3ccccc23)c(C)c1	-	-	-	0
C=CCNC(=S)N1CCN(Cc2ccc3c(c2)OCO3)CC1	0	0	18µM	0
Cc1ccc(-n2cccc2/C=C2/C(=N)N3C(=NC2=O)SN=C3S(C)(=O)=O)cc1Cl	0	0	89µM	0
COc1cccc(C=NCCNC(=O)c2nonc2N)c1O	0	0	45µM	0
CSc1nc(N(C)NC(=O)c2ccc(Cl)cc2)c2ccccc2n1	0	0	50µM	?
COc1ccc(CNC(=O)CCc2nnc3n(CC(C)C)c(=O)c4ccccc4n23)cc1	-	-	-	0
O=C(CSc1nc(-c2ccccc2)no1)N1CCN(c2ccc(F)cc2)CC1	-	-	-	0
CCS(=O)(=O)N1CCC(C(=O)Oc2ccccc2Br)CC1	-	0	0	28µM
COCCNc1nc(-c2cc(F)ccc2C)c2sc(-c3ccccc3)cc2n1	-	-	-	0
CCN(CC)CCCNC(=O)C(C)n1nc(C)n2c(cc3occc32)c1=O (configuration not stated)	-	-	-	0
Cc1ccc(-c2noc(-c3cccs3)n2)cc1	0	0	0	0
O=C(Nc1ccc2nc(-c3ccco3)[nH]c2c1)c1ccco1	-	0	45µM	0
COc1ccc(NC(=O)Cn2c(=O)oc3cc(S(=O)(=O)NCc4ccccc4)ccc32)c(OC)c1	-	-	-	0
COCCn1c(SCC(=O)NC2CCCC2)nnc1C(C)C	0	0	0	0
COc1ccc(-c2csc(N3CCN(c4cc5c(cc4Cl)nc(-c4ccncc4)n5CCOCCO)CC3)n2)cc1	0	0	45µM	0
Cc1cccc(NC(=O)Cn2c(=O)n(CCCS(=O)(=O)C3CCCCC3)c(=O)c3ccccc32)c1	-	-	-	0
COCCCNC(=S)NNC(=O)c1cc(Cl)c(O)c(Cl)c1	0	0	0	0
Cc1ccc2c(c1)c1c(c(=O)n(-c3cccc(Cl)c3)c(=O)n1CC(=O)c1ccc(Cl)cc1)n2C	-	-	-	0
Nc1ccn(C2OC(COC(=O)C34CC5CC(CC(C5)C3)C4)C(O)C2O)c(=O)n1 (configuration not stated)	0	0	-	0
COc1cccc(C2Nc3c(F)cc(Br)cc3C3C=CCC32)c1OC (configuration not stated)	0	0	0	0
CCn1c(SCC#N)nc2c(c1=O)C1(CCCC1)Cc1ccccc1-2	0	0	0	0
CCCOc1ccc(C(=O)Nc2cc3c(cc2N2CCOCC2)n(C)c(=O)n3C)cc1	-	-	-	0
CC(C)(C)c1ccc(OCC(O)CN2CCOCC2)cc1 (configuration not stated)	0	0	-	0
O=c1c2ccccc2sn1-c1cc(S(=O)(=O)N2CCOCC2)ccc1N1CCOCC1	0	0	0.71µM	0
SMILES	TCR act	uPA generation	Sfp inh	ClpP mod
O=C(O)C(Cc1ccccc1)N1C(=O)/C(=C/c2cccnc2)SC1=S (configuration not stated)	0	0	79µM	-
COc1ccc(C2Nc3ccccc3C(=O)N2Cc2ccccc2)cc1COc1ccccn1 (configuration not stated)	0	0	0	25µM
Cc1ccc(N=C2NC(=O)S/C2=C\c2ccco2)cc1	0	0	35µM	0
Nc1c(Cl)ncnc1N/N=C/c1ccncc1	0	0	79µM	-
Cc1ccc(NS(=O)(=O)c2ccc3c(c2)[C@H]2C=CC[C@H]2[C@@H](c2ccc(F)cc2)N3)cc1C	-	-	-	0
CCOc1ccc(S(=O)(=O)NCc2ccc(OC)cc2)c2cccnc12	0	0	0	0
COC(=O)c1[nH]c2cccc(OC)c2c1NC(=O)CN1CCOCC1	0	0	0	18µM
CNc1nc(-c2ccc3c(c2)CCN3C(=O)c2ccccc2F)c(C)s1	0	0	22µM	-
C=C1C2=C(C(=O)N1OC)[C@@H](O)[C@@](C)(O)[C@@H](CCCCC)O2	-	-	-	0
CSc1ccccc1NC(=O)COC(=O)c1c[nH]c(=O)[nH]c1=O	0	0	0	0
COCCN(C(=O)COC(=O)/C=C/c1ccc(SC)cc1)c1c(N)n(Cc2ccccc2)c(=O)[nH]c1=O	0	0	-	22µM
COc1ccc(N)c2c1C(=O)c1ccccc1C2=O	0	0	0	0
Cc1cc2nc(-c3cccnc3SCC(=O)NCc3ccco3)[nH]c2cc1C	-	?	40µM	16µM
COc1cc(NC(C)=O)c2ncccc2c1[N+](=O)[O-]	0	0	0	22µM
COc1ccc(S(=O)(=O)N2CCC(C(=O)NN3CCCCC3)CC2)cc1OC	0	0	-	0
COc1cc2c(cc1OC)C(=O)N(C)CC2	0	0	0	0
COc1ccc(N(C(=O)c2snc(C(N)=O)c2N)C(C(=O)NC2CCCCC2)c2ccc(F)cc2)c(OC)c1 (configuration not stated)	0	0	0	-
COc1ccccc1/C=C/C=c1\sc2nc(=O)c(Cc3ccccc3)nn2c1=O	0	0	56µM	0
Nc1n[nH]c(=S)n1-c1ccc(Cl)cc1	0	0	15.8µM	0
CCOCc1nnc(NC(=O)COC)s1	0	0	50.1µM	0
Cc1ccc(N=Cc2sc(O)c3ccccc23)cc1	0	0	32µM	0
CC(C)(C)CC(C)(C)Nc1c(-c2ccc(O)cc2)nc2cnccn12	0	-	-	22.4µM
CSC1=NS(=O)(=O)c2c(C)nn(C)c2S1	0	0	6.3µM	-
O=C(NCc1ccco1)c1ccc(COc2cccc3ccccc23)cc1	0	0	0	11µM
Cc1cccc(CN2CCN(C(C)C(=O)NC(C)c3ccccc3)CC2)c1 (configuration not stated)	0	0	63µM	-
SMILES	TCR act	uPA generation	Sfp inh	ClpP mod
O=C(CN1c2cccc3cccc(c23)S1(=O)=O)Nc1ccc(F)c(F)c1F	0	0	-	-
O=C(CSc1ccc(F)cc1)Nc1ccc2c(c1)C(=O)NC2=O	0	0	0	0
COc1cc(/C=C2/NC(=O)N(c3cccc(Cl)c3)C2=O)ccc1O	0	0	0	-
CCOC(=O)N1CCc2c(sc3c2c(=O)n(-c2ccccc2)c(=O)n3CC(=O)Nc2ccc(OC)cc2OC)C1	-	-	-	0
Cc1cccc2cc(C#N)c(NCCNC(=O)COc3ccccc3)nc12	0	0	50µM	0
O=C(NCCc1csc(-c2cccnc2)n1)c1ccc(Br)o1	0	0	20µM	0
O=C(O)CC12CSc3[nH]c(=O)sc3C1c1ccccc1OC2=O (configuration not stated)	-	-	14.1µM	-
Cc1ccc2c(CC(=O)Nc3c(C(=O)c4ccc(F)cc4)oc4ccccc34)coc2c1	-	-	-	0
Cc1ccccc1-n1c(CSC(=N)N)nc2ccccc2c1=O	0	0	0	11.2µM
O=C(c1cnccn1)N1CCC[C@@]2(CCN(c3ccccn3)C2)C1	-	-	0	-
C/C=C/C=C/C(=O)[C@@H]1[C@@H]([C@]2(C)OC(=O)C(C)=C2O)[C@H]2/C(=C(O)/C=C/C=C/C)C(=O)[C@]1(C)C(=O)C2(C)O (some centres not stated)	0	?	50.1µM	0
N#CC1=C2SCN(C3CCCCC3)CN2C(=O)CC1c1ccc(Br)cc1 (configuration not stated)	-	-	-	0
O=C(O)c1ccc(B(O)O)cc1	-	-	0	0
CC(=O)c1ccc(NC(=S)N2CCN(c3ccccn3)CC2)cc1	0	0	0	-
